Shown are actives, neighbours in structure and some others; about 8% of the full set was active somewhere.
HT1080 IDH1KD tx – HT-1080 IDH1 knockdown cell toxicity (counter line). HT-1080 IDH1 knockdown viability, ATP luminescence, 48 h. hit rate 2% among 360,000. Potency, µM (top dose mostly 46.1 µM), without a hit: at the top dose activity, negative = toxicity, actives largely listed as cytotoxic;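 also: 0% = DMSO wells and -100% = cell-free medium wells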
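HT-1080-IDH1KD cells (IDH1 knocked down), 750/well in RPMI with 5% FBS, treated with compound 48 h at 37 degrees C. Viability by CellTiter-Glo luminescence, normalised to DMSO and no-cell wells; concentration-response curves classed.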
KB-3-1 cytotox – kills parental KB-3-1 adenocarcinoma cells; hit rate 1.4% among 400,000; AID 1347075; KB-3-1 viability, CellTiter-Glo ATP luminescence, 72 h; Potency, µM (top dose mostly 46.1 µM), most hits filed as cytotoxic; also: % is scaled to controls: 0 for no effect and ±100 for the full control effect; nearly all actives have a fitted effect of over 60% in size
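Screening of KB-3-1 cells (DMEM, 10% FBS, phenol-red free) ran from lowest to highest compound concentration; after 72 h at 37 °C viability was read luminescently and curves fitted.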
KB-V1 cytotox – kills drug-selected multidrug resistant KB-V1 cells; KB-V1 MDR cells viability, CellTiter-Glo, 72 h; Potency, µM (doses to about 46.1 µM), hits mostly cytotoxic; hit rate 3.4% among 400,000; also: % is scaled to controls: 0 for no effect and ±100 for the full control effect; nearly all actives have a fitted effect of over 60% in size
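Cells of the MDR subline KB-V1 are plated, dosed with compound at multiple concentrations, and incubated 72 h at 37 degrees C; CellTiter-Glo is then added and luminescence read after 10 min.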
HT1080-NT tox – kills 2HG-producing HT-1080-NT fibrosarcoma cells | hit rate 1.6% among 360,000 | Potency, µM (doses to about 46.1 µM), without a hit: at the highest dose activity, negative = less viability, actives largely listed as cytotoxic | HT-1080-NT fibrosarcoma viability, CellTiter-Glo ATP luminescence, 48 h;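 also: NT is the 2HG producing partner of a matched IDH1 knockdown line; 0% = DMSO-treated cells and -100% = media-only wells without cells; nearly all actives have a fitted effect of over 55% in size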
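Read-out is CellTiter-Glo luminescence after 10 minutes at room temperature, following 48 hours' compound treatment of HT-1080-NT cells (750 cells/well, RPMI, 5% FBS, 37 degrees C).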
MCF10A rerep – inducers of DNA re-replication in MCF 10A breast cells. MCF 10A DNA re-replication, Hoechst nuclear intensity, 48 h. hit rate 2.9% among 350,000. AID 624296. Potency, µM (series often up to 46.1 µM), for inactives: top-dose activity, positive = re-replication, most hits filed as activators; also: % of control where 0% means no effect; nearly all actives have a fitted effect of over 50% in size
SW480 rerep – inducers of DNA re-replication in SW480 colon cancer cells; Potency, µM (doses to about 46.1 µM), inactives show top-dose re-replication activation, actives largely listed as activators; hit rate 1.8% among 340,000; SW480 DNA re-replication, Hoechst DNA content imaging, 48 h; also: % of control where 0% means no effect; nearly all actives have a fitted effect of over 55% in size
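Image-based DNA-content assay: after two days of treatment, nuclei were labelled with the DNA dye Hoechst and imaged, and hits were compounds raising the count of nuclei showing high fluorescence intensity.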
Starred values were filed as active, the others as inactive; i = inactive; ? = inconclusive; nt = not tested or not shown; [ ] = remark or other dose. Calls follow the shape of the dose curve; as a rule, active = well fitted curve in the direction sought with a large enough effect; inconclusive = small, poorly fitted or top-dose-only effect, or another doubt; inactive = no such curve, though single readings can be large; an effect the other way counts as inactive or inconclusive. Potency is read from the fitted curve at half-maximal effect.

SMILES | HT1080 IDH1KD tx | KB-3-1 cytotox | KB-V1 cytotox | HT1080-NT tox | MCF10A rerep | SW480 rerep
COc1ccccc1OCC(=O)N(Cc1nc(-c2ccccc2)no1)C(C)C | -0.6% | i | ? | -5.8% | 1.5% | ?
CCOC(=O)C(Cc1ccc(NC(=O)/C(=C/c2ccc(OC(C)=O)cc2)NC(C)=O)cc1)N1C(=O)c2ccccc2C1=O (centres undefined) | 21.0% | i | i | 0.1% | 3.0% | -3.0%
N#Cc1ccc(C(=O)OCC(=O)N2CCN(C(=O)c3ccco3)CC2)cc1 | 3.5% | i | i | 6.4% | -2.0% | -4.3%
CN(C)c1ccc(CNC(=O)C2(C)Cc3c(-c4cccc(C(F)(F)F)c4)ccnc3O2)cc1 (centres undefined) | 18.4µM* | ? | ? | ? | nt | nt
Cc1nn(Cc2ccc(F)cc2)c(C)c1NC(=O)c1cnn2c1NC(c1cccs1)CC2C(F)(F)F (centres undefined) | ? | i | 20.6µM* | -9.5% | 8.7% | 2.9%
Cc1nc(SCC(=O)NCc2ccco2)c2c3c(sc2n1)CCCC3 | ? | ? | ? | -6.8% | ? | 0.6%
N#CCCN(C(=O)CCl)c1cccc(Cl)c1 | 23.1µM* | 20.6µM* | ? | ? | ? | 2.59µM*
CC(/C=N/NC(=O)c1ccncc1)=C\c1ccccc1 | ? | i | i | -1.0% | -22.0% | 0.9%
Cc1ccc(NC(=O)C2CCN(S(C)(=O)=O)CC2)cc1 | -4.0% | i | i | 14.8% | -1.9% | -11.5%
COc1cc(C(=O)NCCOc2cc(C)cc(C)c2)c(Br)c(OC)c1OC | -21.0%[9.24 µM] | i | 10.3µM* | ? | ? | ?
CCC(CO)Nc1nc2ccc(Cl)cc2c2ccccc12 (centres undefined) | 18.4µM* | i | i | ? | ? | ?
Cc1ccc(-c2ccc(/C=N/NC(N)=S)o2)cc1 | -21.6% | i | ? | -16.4% | ? | -13.9%
O=[N+]([O-])c1ccc(NN=Cc2cccc3ccccc23)cc1 | -6.6% | i | i | -2.1% | ? | 1.16µM*
Cc1cccc(Nc2nc(N)c([N+](=O)[O-])c(NCc3ccco3)n2)c1 | ? | ? | 7.31µM* | ? | ? | ?
Cc1ccccc1NC(=O)/C(C#N)=C/c1ccccc1C(F)(F)F | -2.7% | i | i | -3.7% | 27.8% | 8.1%
CC(=O)N=c1sccn1CC(O)c1ccccc1 (centres undefined) | 12.1% | i | i | 10.3% | 11.3% | 7.6%
CCCCCN=Cc1c(C)[nH]n(-c2nc3ccccc3s2)c1=O | 5.01µM* | 2.59µM* | 2.31µM* | 11.2µM* | 17.8% | 11.6%
O=C(N/N=C/c1ccc(O)c(O)c1)c1cccc(S(=O)(=O)N2CCCCC2)c1 | -2.3% | i | i | -0.3% | -1.6% | -1.4%
CCOc1cc(C(=O)N2CCC(CC3CC(c4cccc(Br)c4)=NO3)(C(=O)NCC3CCCCC3)CC2)cc(OCC)c1OCC (centres undefined) | 0.9% | i | i | 1.4% | 13.6% | 11.2%
CC1=CC(C)(C)N(C(=O)CSc2nnc(N)s2)c2cc(C)c(C)cc21 | -2.9% | i | 11.6µM* | -4.5% | ? | -3.9%
O=[N+]([O-])c1ccc(Sc2ccc(Cl)c(Cl)c2)nc1 | -4.3% | i | ? | 2.0% | 14.6µM* | 16.7%
COc1ccc(NC(=O)c2c(N)no[n+]2[O-])cc1 | 0.731µM* | ? | i | 0.731µM* | ? | 0.8%
O=C1OCCN1C(=O)[C@H]1[C@H](c2ccccc2)C(c2cccc(Cl)c2)=NN1c1ccc(Br)cc1 | -17.4% | i | i | -2.8% | ? | 2.06µM*
COc1ccc(OC)c(Nc2cc3ccccc3c(=O)[nH]2)c1 | 18.4µM* | 4.11µM* | 23.1µM* | ? | 16.4µM* | 20.6µM*
COc1cccc(-c2ncn(CCc3ccccc3OC)c2C(C)C)c1 | 14.6µM* | ? | 11.6µM* | 13µM* | nt | nt
SMILES | HT1080 IDH1KD tx | KB-3-1 cytotox | KB-V1 cytotox | HT1080-NT tox | MCF10A rerep | SW480 rerep
CCOc1ccccc1-c1nnc(SCc2ccc(Cl)cc2)o1 | nt | i | ? | nt | nt | nt
COc1nc(OC)nc(N2CCC(C(=O)NC3CC3)CC2)n1 | 4.3% | i | i | 13.6% | 1.3% | -27.6%
O=S(=O)(CCc1nc2ccccc2[nH]1)c1ccc(Cl)cc1 | -8.9% | i | i | -1.8% | ? | ?
CCCOc1nc2c(c(=O)n(C)c(=O)n2C)n1C | 10.0% | i | i | 17.3% | -4.8% | -2.6%
Cc1[nH]n2c(=O)c3c(nc2c1-c1ccc(Cl)cc1)CCC3 | -12.5% | 8.2µM* | ? | -10.5% | ? | -13.1%
O=C(CSc1nc2ccccc2c(=O)n1Cc1ccco1)c1ccc(F)cc1 | ? | i | i | -5.5% | ? | 3.9%
Cc1ccc2c(CNCc3cccs3)c(C(=O)O)n(Cc3ccc(F)cc3)c2c1 | nt | 11.6µM* | i | nt | nt | nt
Cc1nn2c(NCCCN3CCOCC3)c3c(nc2c1-c1ccccc1)CCC3 | -2.7% | i | ? | -9.7% | 25.1% | -4.7%
C(=Cc1c[nH]c2ccccc12)c1nccc2ccccc12 | ? | ? | ? | ? | 1.64µM* | 6.51µM*
Cc1ccc(NC(=S)NCC(C)CSc2ccc(Cl)cc2)cc1 (centres undefined) | 1.3% | i | i | 2.5% | 17.7% | ?
COCCNC(=O)CN(c1ccc(C)cc1)S(=O)(=O)c1ccc(SC)cc1 | 16.0% | i | i | 13.1% | -1.6% | 2.5%
CN(C)CCOC(=O)/C(=C/c1cn(C)c2ccccc12)NC(=O)c1ccccc1 | -18.9% | i | i | -15.0% | ? | -0.2%
CCOc1ncccc1C(=O)OC(C)C(=O)Nc1ccc(CC)cc1 (centres undefined) | 1.7% | i | ? | 2.8% | 16.8% | -3.8%
O=c1[nH]c(=O)n(CCCc2ccccc2)cc1-c1ccccc1 | 24.2% | i | 13µM* | 7.6% | 3.3% | -0.4%
CCOC(=O)c1ccccc1NC(=O)CSC(C)C(=O)Nc1cc(C)on1 (centres undefined) | 3.0% | i | i | -1.7% | 6.8% | -4.9%
Cc1ccccc1OCC(=O)NCC(c1ccc(Cl)cc1)N1CCOCC1 (centres undefined) | nt | i | ? | nt | nt | nt
COc1ccc(NC(=S)NC23CN4CN(CN(C4)C2)C3)cc1 | 0.4% | i | i | 2.5% | -3.8% | 0.517µM*
COc1ccc(S(=O)(=O)NCc2cccnc2)cc1Br | 16.4µM* | i | i | 0.0% | -1.2% | 2.1%
CC1CCc2c(sc(NC(=O)CSc3nnc(-c4ccccc4)o3)c2C#N)C1 (centres undefined) | 4.9% | i | ? | 2.2% | 14.8% | -82.3%
CN1CC(c2ccc(Cl)c(Cl)c2)[C@@]2(COc3ccccc3C2=O)[C@@]12C(=O)Nc1ccccc12 (some centres undefined) | 6.5% | ? | 9.2µM* | -10.0% | 16.4µM* | ?

From PubChem
